Laboratory results reported in a collection of fitness landscapes (doi:10.1016/j.celrep.2020.107928).
Over roughly 81,000 sequences, “one-hybrid fitness for binding NBS DNA” has its median near -0.1; the highest 2% begin near 0.36. Only a selection was taken, and the highest values are over-represented in it overall.

B1: Caulobacter ParB omega fusion; a variant is named by its letters at X, in order, B8GW30 (parent)
chain: MESVVVGEPGMSEGRRGLGRGLSALLGEVDAAPAQAPGEQLGGSREAPIEILQRNPDQPRRTFREEDLEDLSNSIREKGVLQPILVRPSPDTAGEYQIVAGERAWRAAQRAGLKTVPIMVRELDDLAVLEIGIIENVQRADLNVLEEALSYKVLMEKFERTQENIAQTIGKSXSHVANXMRLLXLPDEVQSYLVSGELTAXHARAIAAAADPVALAKQIIEGGLSVRETEALARKAPNLSAGKSKGGRPPRVKDTDTQALESDLSSVLGLDVSIDHRGSTGTLTITYATLEQLDDLCNRLTRGI

Variants of: B1
Test: one-hybrid fitness for binding NBS DNA (the Noc-binding site; scaled: cognate 1, non-cognate 0); higher = stronger binding
Conditions: with NBS DNA site
Outline: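 Bacterial one-hybrid selection in E. coli USO rpoZ- hisB- pyrF- with a HIS3 reporter carrying the site 19 bp from the promoter, screening Caulobacter ParB libraries with four specificity codons randomised (NNS). Cells grew 48 hours at 37°C on M9-minus-histidine plus 0.1 mM IPTG and 5 mM 3-AT. Plasmids before and after selection were Illumina-sequenced, three replicate libraries pooled, and variants under 10 reads dropped. Fitness is the log change in variant-to-wild-type read ratio, rescaled to cognate 1, non-cognate 0.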

one-hybrid fitness for binding NBS DNA, 0.695:
RRQA

one-hybrid fitness for binding NBS DNA, 0.39:
QIQR

one-hybrid fitness for binding NBS DNA, 0.46:
RNKT

one-hybrid fitness for binding NBS DNA, ≤ 0.2:
AHHE
WMIS
DNAG
VKPI
VNAV
CCMW
QMGI
TSPL
RQFK
VLYA
QHGK
IVPF
PKES
VFPS
FLQS
QVPL
LTRI
GFGY
SVNC
RPWA
RSHA
RCWA
RPCA
PPGV
IQLC
EVWT
YTCT
YRGS
DVKL
HVRW
NNGC
RSQA
RCMA
RSLA
RPMA
RCIA
RCLA
APCY
TLCF
NTLF
CLPC
DMHR
GSQM
RSEA
RCEA
STQW
SNSF
WTSV
QTIQ
QTWQ
YDNH
MVEY
KRRP
KRHN
KRHD
KRAD
KRDH
GYTL
SSDL
SLMH
HKYA
YCMR
HEIR
KRQN
KRSN
VPML
PIAK
QDVN
APGE
GIHG
KCYL
KRCN
KRWH
KRCH
KRWN
WTHQ
AAML
VNPF
GHPM
CVHG
RNKD
RNRP
RNYT
RNDT
RNYS
RNVT
YKHS
KGVE
RSGD
RLGP
RMGP
RMGD
RLGD
RSGN
RIGP
RIGN
CRQG
LDLL
AGNM
AITP
AYSK
DEHT
IPES
ERQV
QYAC
KLFS
EADR
KFKV
RHGN
RHGD
RKGN
RAGN
RTGN
RAGD
RTGD
RKGD
LATQ
NNCL
PCCV
VENS
FMGS
DHPH
KDLT
ENHG
NCII
SQRK
MVPG
RFGS
RPGS
GNMC
FFRR
NETT
VRVR
VRDR
VCNR
TYNY
VWLM
RPGK
RPHR
RSHD
RSHN
LSID
YTWT
SVNS
PHLC
NPYT
QIQN
QAQP
QTQD
QSQN
QIQD
QAQN
SVRD
NSML
LLKM
MPSK
KHMV
QPQR
QKQG
QDQR
QGQR
QHQD
QKQN
YKRT
SATK
TSAP
DITY
QYQM
QYQP
QYQG
QYQY
QHTQ
IKPC
QEEP
QTAE
AHII
QTLG
QKVC
QMVC
QMNC
QKIC
QSVC
HLMG
TSYM
HDED
PFKY
LLIF
QCLE
HMAT
CQKM
RIAG
QTVC
QPKC
QTPC
QHYC
QHVC
KAAT
GLAF
PDTG
GSLV
QKWG
QKCY
QKHC
QKCC
QKHM
SRNN
GDKC
RTGY
ARHT
RTFI
IIAL
HVSG
PVMQ
YSMW
LTAH
AHPT
QKGG
QKLY
QKSM
DKRT
QKSG
NKRT
QKGM

one-hybrid fitness for binding NBS DNA, 0.268:
RCCA

one-hybrid fitness for binding NBS DNA, 0.409:
KRAS

one-hybrid fitness for binding NBS DNA, 0.464:
KRHS
QKLT

one-hybrid fitness for binding NBS DNA, 0.453:
KRNS

one-hybrid fitness for binding NBS DNA, 0.506:
QAQR

one-hybrid fitness for binding NBS DNA, 0.297:
QAWT

one-hybrid fitness for binding NBS DNA, 0.552:
RRIA

one-hybrid fitness for binding NBS DNA, 0.314:
QRVC

one-hybrid fitness for binding NBS DNA, 0.446:
QYQT

one-hybrid fitness for binding NBS DNA, 0.391:
RNRT

one-hybrid fitness for binding NBS DNA, 0.482:
RCGS

one-hybrid fitness for binding NBS DNA, 0.216:
KCRS

one-hybrid fitness for binding NBS DNA, 0.303:
QRIC

one-hybrid fitness for binding NBS DNA, 0.421:
KRSS

one-hybrid fitness for binding NBS DNA, 0.523:
QHQR

one-hybrid fitness for binding NBS DNA, 0.757:
QTQR
QKRT

one-hybrid fitness for binding NBS DNA, 0.511:
QKYT

one-hybrid fitness for binding NBS DNA, 0.358:
KRFS

one-hybrid fitness for binding NBS DNA, 0.368:
RHGS
VRNR

one-hybrid fitness for binding NBS DNA, 0.306:
QKPT

one-hybrid fitness for binding NBS DNA, 0.526:
QKST

one-hybrid fitness for binding NBS DNA, 0.282:
RRPA

one-hybrid fitness for binding NBS DNA, 0.461:
RMGS

one-hybrid fitness for binding NBS DNA, 0.305:
RFHR

one-hybrid fitness for binding NBS DNA, 0.549:
KRRS
QKHT

one-hybrid fitness for binding NBS DNA, 0.385:
QKKC

one-hybrid fitness for binding NBS DNA, 0.443:
KRQS

one-hybrid fitness for binding NBS DNA, 0.576:
RKGS

one-hybrid fitness for binding NBS DNA, 0.239:
VRYR

one-hybrid fitness for binding NBS DNA, 0.309:
RARA

one-hybrid fitness for binding NBS DNA, 0.349:
QAKC

one-hybrid fitness for binding NBS DNA, 0.671:
RRRA

one-hybrid fitness for binding NBS DNA, 0.235:
RHER

one-hybrid fitness for binding NBS DNA, 0.363:
QKIT

one-hybrid fitness for binding NBS DNA, 0.546:
RRWA

one-hybrid fitness for binding NBS DNA, 0.246:
VCRR
QSQH

one-hybrid fitness for binding NBS DNA, 0.307:
RCHA

one-hybrid fitness for binding NBS DNA, 0.66:
RRHA

one-hybrid fitness for binding NBS DNA, 0.447:
KRYS

one-hybrid fitness for binding NBS DNA, 0.612:
QCQR

one-hybrid fitness for binding NBS DNA, 0.466:
RAGS

one-hybrid fitness for binding NBS DNA, 0.507:
QRKC

one-hybrid fitness for binding NBS DNA, 0.586:
RCHR

one-hybrid fitness for binding NBS DNA, 0.584:
RRCA
RRLA

one-hybrid fitness for binding NBS DNA, 0.226:
KTNT

one-hybrid fitness for binding NBS DNA, 0.566:
QKGT

one-hybrid fitness for binding NBS DNA, 0.535:
QSQR

one-hybrid fitness for binding NBS DNA, 0.304:
QLKC

one-hybrid fitness for binding NBS DNA, 0.62:
VRKR

one-hybrid fitness for binding NBS DNA, 0.568:
QTKQ

one-hybrid fitness for binding NBS DNA, 0.53:
QTKC

one-hybrid fitness for binding NBS DNA, 0.534:
QTVQ

one-hybrid fitness for binding NBS DNA, 0.454:
QKWT

one-hybrid fitness for binding NBS DNA, 0.295:
RLRA

one-hybrid fitness for binding NBS DNA, 0.419:
RSGS
RLGS

one-hybrid fitness for binding NBS DNA, 0.491:
RNRS
RTGS

one-hybrid fitness for binding NBS DNA, 0.67:
QKQR

one-hybrid fitness for binding NBS DNA, 0.373:
QYQS

one-hybrid fitness for binding NBS DNA, 0.346:
QTQH

one-hybrid fitness for binding NBS DNA, 0.265:
KRNH

one-hybrid fitness for binding NBS DNA, 0.238:
RCQA

one-hybrid fitness for binding NBS DNA, 0.369:
RIGS

one-hybrid fitness for binding NBS DNA, 0.383:
QMKC

one-hybrid fitness for binding NBS DNA, 0.476:
RSHR

one-hybrid fitness for binding NBS DNA, 0.44:
RREA

one-hybrid fitness for binding NBS DNA, 0.436:
KRWS

one-hybrid fitness for binding NBS DNA, 0.264:
KRES

one-hybrid fitness for binding NBS DNA, 0.221:
KRQH

one-hybrid fitness for binding NBS DNA, 0.28:
KRDS

one-hybrid fitness for binding NBS DNA, 0.475:
QKCT

one-hybrid fitness for binding NBS DNA, 0.422:
KRRH

one-hybrid fitness for binding NBS DNA, 0.624:
VRRR

one-hybrid fitness for binding NBS DNA, 0.228:
VCKR

one-hybrid fitness for binding NBS DNA, 0.217:
KRRN

one-hybrid fitness for binding NBS DNA, 0.367:
QSKC
QHKC

one-hybrid fitness for binding NBS DNA, 0.308:
KRIS

one-hybrid fitness for binding NBS DNA, 0.387:
KRCS

one-hybrid fitness for binding NBS DNA, 0.591:
RRMA

one-hybrid fitness for binding NBS DNA, 0.205:
KRSH

one-hybrid fitness for binding NBS DNA, 0.452:
QCKC
